The values below come from PubChem BioAssay AID1347075 (National Center for Advancing Translational Sciences (NCATS), 2019).

Each structure is given as a SMILES string. The campaign covered roughly 400,000 compounds. About 5,500 (1.4%) were called active. About 9% were inconclusive and are not listed. Calls come from the whole dose curve; as a rule, active = well fitted cell-killing curve with a large enough effect; inconclusive = small, poorly fitted or top-dose-only effect, or effect the other way; inactive = flat fitted curve, though single readings scatter. The sample as a whole holds a higher share of actives than the screen did.
% is set by controls: 0 for no effect and ±100 for the full control effect; potency is the fitted concentration of half-maximal effect.

This test is described as follows: qHTS assay for MDR1-selective chemotherapeutics: Primary screen using the parental adenocarcinoma cell KB-3-1. Note: nearly all actives have a fitted effect of over 60% in size. As to conditions: KB-3-1 viability, CellTiter-Glo ATP luminescence, 72 h; series mostly up to 46.1 µM; activity change, negative = cytotoxic: at the top concentration. From the text:
A prime difficulty in effectively treating cancer is the development of cellular resistance to multiple structurally unrelated anticancer drugs, a phenomenon known as multidrug resistance (MDR). […] Numerous strategies to overcome P-gp-mediated MDR have been explored, including the design of drugs that evade recognition and efflux, and development of inhibitors to block efflux and restore drug accumulation. […] An alternative approach is to exploit resistance by identifying drugs that target MDR cells over the non-resistant parental cells from which they were selected. […] The development of MDR1-selective agents represents a new strategy for resolving multidrug resistance, as it remains a long-standing clinical challenge for cancer chemotherapy.
Our goal is to identify compounds that selectively kill P-gp-expressing MDR cells. We will identify MDR1-selective compounds by comparing toxicity of compounds in the screening library against parental, drug-naive (KB-3-1) adenocarcinoma cells as well as their drug-selected MDR sub-line (KB-V1). The differential toxicity of compounds against these two cell lines will be used to identify MDR1-selective compounds, whose cytotoxicity is potentiated, rather than diminished, by P-gp expression. This assay will be utilized to conduct a quantitative high-throughput screen (qHTS) in collaboration with the NIH Chemical Genomics Center to identify selective agents, and probe hits arising from the screen will be validated using secondary assays and characterized through a well-established follow-up research program. This screen was run against the entire NCGC library collection of about 400,000 compounds.
NIH Molecular Libraries Probe Production Network [MLPCN]
NIH Chemical Genomics Center [NCGC]
PI: Michael Gottesman PhD, National Cancer Institute, NIH
Briefly, 5 microL of media containing either KB-3-1 cells (columns 1-2, 4-48) are dispensed into Greiner white, treated solid-bottom 1536-well assay plates (media-only control is added to column 3). Compounds are then transferred via Kalypsys pin tool equipped with 1536-pin array (10 nL slotted pins, V&P Scientific, San Diego, CA). Following addition of compound, the plates are incubated at 37 degrees C for 72 hours. CellTiter-Glo (2.5 µL/well) is then added, and the plates are read in a ViewLux reader (Perkin-Elmer, clear luminescence filter, 1 second exposure, 1x binning) following a 10 minute incubation. All cells are dispensed in DMEM phenol-red free media containing 10% FBS.
Library plates were screened starting from the lowest and proceeding to the highest concentration. Vehicle-only plates, with DMSO being pin-transferred to columns 5-48, will be inserted uniformly at the beginning and the end of each library in order to monitor and record any shifts in the background, which can be affected by reagent dispensers or loss in enzyme activity over time. Screening data will be corrected, normalized, and concentration-effect relationships will be derived by using publicly-available NCGC, NCATS curve fitting algorithms (http://ncgc.nih.gov/pub/openhts).
(In general: Quantitative high-throughput screening tests each substance at several concentrations.)
For `C[C@]12CC[C@H](O)C[C@H]1CC[C@@H]1C2CC[C@]2(C)[C@@H](C3=CC(=O)OC3)[C@@H](O)C[C@]12O` (stereo not given in full), the Potency was 2.31 µM (active).

On to `O=C(O)c1cc[c]([Sb](=[O])([OH])[OH])cc1[N+](=O)[O-]`, for which the “activity change, negative = cytotoxic” value is 29% (inactive).

Consider `Cc1ccc(NC(=O)N(Cc2ccc3c(c2)OCO3)C2CCN(Cc3ccccc3)CC2)cc1F`, for which the “activity change, negative = cytotoxic” value is -5.54% (inactive).

As for `c1cc2c(c(NC3=NCCCS3)c1)CCCC2`, the “activity change, negative = cytotoxic” value is -15.7% (inactive).

Regarding `CCn1cc(CN2CCCC(C(=O)c3cccc(C(F)(F)F)c3)C2)cn1` (stereo not given), the “activity change, negative = cytotoxic” value is 0.0302% (inactive).

With `ClCCN(CCCl)c1ccc(C=Nc2ccc(/C=C/c3ccnc4ccccc34)cc2)cc1`, the “activity change, negative = cytotoxic” value was -0.0871% (inactive).

Turning to `COc1cc(C(=O)N2Cc3ccc(Br)cc3-n3nncc3C2)cc(OC)c1OC`, the “activity change, negative = cytotoxic” value was 0.0564% (inactive).

For the compound `Cc1nnc(NC(=O)c2cccn(Cc3cccc(F)c3)c2=O)s1`, the “activity change, negative = cytotoxic” value is 0.206% (inactive).

As to `C[C@H]1CN([C@@H](C)CO)C(=O)CCCn2nncc2CO[C@H]1CN(C)C(=O)Oc1cccc2ccccc12`, the “activity change, negative = cytotoxic” value is 0% (inactive).

For the compound `C[C@]12CCC3C(CC[C@H]4C[C@@H](O)CC[C@]34C)C1CC[C@@H]2O` (stereo not given in full), the “activity change, negative = cytotoxic” value was 22.6% (inactive).

As for `C[C@]12CCC3C(CC[C@H]4C[C@@H](O)CC[C@]34C)C1C[C@@H](O)[C@H]2O` (stereo not given in full), the “activity change, negative = cytotoxic” value is -0.788% (inactive).

For `COc1cccc(C(c2nnnn2-c2ccc3c(c2)OCCO3)N2CCC3(CC2)C(=O)NCN3c2ccccc2)c1OC` (stereo not given), the “activity change, negative = cytotoxic” value is -1.93% (inactive).

As for `O=C(O)/C=C/c1ccc2c(c1)OCO2`, the “activity change, negative = cytotoxic” value is -11.5% (inactive).

Turning to `Cc1ccc(OC(=O)N(C)C[C@@H]2OCc3cnnn3CCCC(=O)N([C@H](C)CO)C[C@@H]2C)cc1`, the “activity change, negative = cytotoxic” value was 8.17% (inactive).

Take `CCOC(=O)CNC(=O)N1Cc2cc(N3CCCCC3)ccc2-n2nncc2C1`: the “activity change, negative = cytotoxic” value is -0.0736% (inactive).

In the case of `CCOC(=O)[C@]12Cc3cc(OC)ccc3[C@H]1N(C(C)C)C(=O)c1ccccc12`, the Potency is 6.51 µM (active).

`O=C(NCC1=C(c2ccc3ccccc3c2)C[C@@H]2CC[C@H]1N2Cc1ccco1)c1cccs1`: the “activity change, negative = cytotoxic” value was -17% (inactive).

As for `CCOC(=O)c1c(N)n(Cc2ccccc2)c2nc3ccccc3nc12`, the “activity change, negative = cytotoxic” value was -11.6% (inactive).

For the compound `CCCCCCCCCCCCn1ccc(=N)cc1`, the Potency was 1.3 µM (active).

With `O=P(OC1=CCCCC1)(c1ccccc1)c1ccccc1`, the “activity change, negative = cytotoxic” value was 0% (inactive).

Take `c1ccc(N2Cc3ccccc3-n3nncc3C2)nc1`: the “activity change, negative = cytotoxic” value is -7.89% (inactive).

In the case of `COC1C(O)C(C)OC(OC2CCC3(C=O)C(CCC4C3CCC3(C)C(C5=CC(=O)OC5)CCC43O)C2)C1O` (stereo not given), the Potency was 0.0058 µM (active).

For the compound `Cn1cc(/C=C/c2nc3ccccc3c(=O)n2-c2ccccc2)c2ccccc21`, the “activity change, negative = cytotoxic” value is -7.08% (inactive).

As to `COC(=O)C1=C(c2ccccc2)C[C@@H]2CC[C@H]1N2C(=O)NCc1ccco1`, the “activity change, negative = cytotoxic” value is -2.82% (inactive).

With `COC(=O)CN(CCCl)P1(=O)OCCCN1CCCl` (stereo not given), the “activity change, negative = cytotoxic” value is 23.9% (inactive).

Consider `CCCCn1c(O)c(C(CC)=NCc2ccco2)c(=O)[nH]c1=O`, for which the “activity change, negative = cytotoxic” value was -0.31% (inactive).

With `CC(C)CN1Cc2cc(N3CCCCC3)ccc2-n2nncc2C1`, the “activity change, negative = cytotoxic” value was 0.0564% (inactive).

As to `O=c1c2ccccc2[nH]c(=S)n1-c1cccc(Cl)c1`, the “activity change, negative = cytotoxic” value was -23.5% (inactive).

Turning to `S=C(NCCc1ccccc1)N1Cc2cc(N3CCOCC3)ccc2-n2nncc2C1`, the “activity change, negative = cytotoxic” value is 0.0564% (inactive).

Consider `COc1ccc(NC(=O)N2Cc3ccccc3-n3nncc3C2)cc1`, for which the “activity change, negative = cytotoxic” value was 6.29% (inactive).

On to `CCC(=NCCCO)c1c(O)n(-c2ccc(OC)cc2)c(=O)[nH]c1=O`, for which the “activity change, negative = cytotoxic” value was 0% (inactive).

For `COc1cc(Cn2c(N)c(C(=O)NCc3ccco3)c3nc4ccccc4nc32)cc(OC)c1OC`, the Potency was 23.1 µM (active).

For `CC(=O)NCC1=C(c2ccc3ccccc3c2)C[C@@H]2CC[C@H]1N2Cc1ccco1`, the “activity change, negative = cytotoxic” value was 1.55% (inactive).

Regarding `O=C1C2CCN(CC2)C1(CO)CO`, the “activity change, negative = cytotoxic” value is 3.63% (inactive).

Consider `CCCCCCN=C(CC)c1c(O)n(CCCC)c(=O)[nH]c1=O`, for which the Potency is 18.4 µM (active).

Take `O=C1NCN(c2ccccc2)C12CCN(C(c1cccs1)c1nnnn1C1CCCCC1)CC2` (stereo not given): the “activity change, negative = cytotoxic” value is 0.0564% (inactive).

As for `O=C(NC1CCCCC1)N1Cc2cc(N3CCCCC3)ccc2-n2nncc2C1`, the “activity change, negative = cytotoxic” value was 0.03% (inactive).

With `CCC(C)(O)C(=O)OC1C(=O)OC2CC3C(C)=CC(=O)C(O)C3(C)C3C4(O)OCC23C1C(C)C4O` (stereo not given), the Potency is 0.291 µM (active).

With `CCOC(=O)[C@]12Cc3ccccc3[C@H]1N(C1CCCCC1)C(=O)c1cc(OC)ccc12`, the Potency was 4.61 µM (active).

Take `O=c1[nH]c2ccccc2n1C1CCN(C(c2ccnc3ccccc23)c2nnnn2Cc2ccccc2)CC1` (stereo not given): the “activity change, negative = cytotoxic” value is -2.56% (inactive).
